The whole screen tested about 340,000 compounds, of which about 1,000 (0.29%) were called active. Cut-off read from the data, not from the text of the source: inconclusive = inhibition above about 29% without an active follow-up result; inactive = below that. Not all results are given here. Potency and affinity values are given separately.
Molecular target: Genome polyprotein (Dengue virus type 2 (strain 16681-PDK53)) (UniProt P29991)
Test: flavivirus cap methylation enzyme inhibition – biochemical, confirmation dose response, primary screen (AID 588689)
Settings: Dengue-2 NS5 methyltransferase capping enzyme assay, at 25 µM, stronger effect = higher value

| Structure (SMILES) | inhibition | inhibition (measured here: pilot screen replicate inhibition) |
| --- | --- | --- |
| CCOC(=O)C1CCN(C(=O)C2CCN(S(=O)(=O)c3ccc4c(c3)CC(C)N4C(C)=O)CC2)CC1 (configuration not stated) | 2.72% (inactive) |  |
| O=C(C1CCN(Cc2ccc(Cl)cc2)CC1)N1CCN(C(c2ccccc2)c2ccccc2)CC1 | -2.91% (inactive) |  |
| O=C(O)c1ccc2c(c1)C(=O)N(c1ccc(Nc3ccccc3)cc1)C2=O | 7.94% (inactive) |  |
| O=C(O)c1ccc2c(c1)C(=O)N(c1cccc(C(=O)/C=C/c3ccccc3)c1)C2=O | -7.15% (inactive) |  |
| O=C(c1ccccc1)c1ccccc1C(=O)c1ccccc1 | 1.31% (inactive) |  |
| O=C(c1ccccc1)c1ccccc1 | -1.45% (inactive) |  |
| Cc1ccc(CN2[C@@H]3c4ccccc4C[C@@H]3OCCS2(=O)=O)cc1 | -4.81% (inactive) |  |
| O=C(NCCc1ccccc1)c1cnc2ccccn2c1=O | 1.36% (inactive) |  |
| COc1cc(CCNC2=CC(=O)c3ncccc3C2=O)ccc1O | -6.94% (inactive) |  |
| O=C1c2ccccc2-c2cccnc21 | -0.66% (inactive) |  |
| COc1ccc(C2=NN(c3ccccc3)C(=O)/C2=C\c2ccc(O)c(OC)c2)cc1 | 8.85% (inactive) |  |
| COC(=O)CC1=NN(c2ccc(OC)cc2)C(=O)/C1=C\c1ccc(Cl)cc1 | -4.74% (inactive) |  |
| COc1ccc(/C=C2/C(=O)N(c3cccc(F)c3)N=C2C)c(OC)c1 | 16.7% (inactive) |  |
| CCOC(=O)CC1=NN(c2ccccc2)C(=O)/C1=C\c1ccc(N(C)C)cc1 | 13.3% (inactive) |  |
| O=C(CN1C(=O)c2ccccc2C1=O)OCC(=O)c1ccc(F)cc1 | 5.07% (inactive) |  |
| COc1cc(C(=O)NCC(c2ccco2)N2CCOCC2)cc(OC)c1OC (configuration not stated) | -3.67% (inactive) |  |
| CCOc1ccc(CCN2C(=S)N([C@@H](CC(C)C)CN3CCCC3CN3C(=S)NC[C@@H]3CC(C)C)C[C@@H]2Cc2ccccc2)cc1 (some centres not stated) | 0.65% (inactive) |  |
| O=C(c1ccc(NC(=S)Nc2ccc(Cl)c(Cl)c2)cc1)N1CCCC1 | -10.3% (inactive) |  |
| COc1cccc2cc(C(=O)CS(=O)(=O)c3ccc(C)cc3)c(=O)oc12 | 10.9% (inactive) |  |
| Cc1ccc(S(=O)(=O)CC(=O)c2cc3cccc(C)c3oc2=O)cc1 | 5.44% (inactive) |  |
| COCCCNC(=O)/C=C/c1c(Cl)cccc1Cl | -0.74% (inactive) |  |
| Cc1cc(N2C(=O)C(O)=C(C(=O)c3ccco3)C2c2cccc(O)c2)no1 (configuration not stated) | -4.44% (inactive) |  |
| Cc1cc(N2C(=O)C(O)=C(C(=O)c3ccc(C)o3)C2c2cccc(Cl)c2)no1 (configuration not stated) | 10.9% (inactive) |  |

| Structure (SMILES) | inhibition | inhibition (measured here: pilot screen replicate inhibition) |
| --- | --- | --- |
| CCOc1ccc(C2C(C(=O)c3ccc(C)o3)=C(O)C(=O)N2c2cc(C)on2)cc1OC (configuration not stated) | 4.09% (inactive) |  |
| COC(=O)c1ccc(C2C(C(=O)c3ccc(C)o3)=C(O)C(=O)N2c2cc(C)on2)cc1 (configuration not stated) | -3.53% (inactive) |  |
| Cc1cc(N2C(=O)C(O)=C(C(=O)c3ccco3)C2c2cccc(Cl)c2)no1 (configuration not stated) | -4.65% (inactive) |  |
| COc1cccc(C2C(C(=O)c3ccc(C)o3)=C(O)C(=O)N2c2cc(C)on2)c1 (configuration not stated) | -1.77% (inactive) |  |
| O=C(NCN1CCN(c2ccccn2)CC1)c1cnccn1 | -4.12% (inactive) |  |
| O=C(Nc1cccc([N+](=O)[O-])c1)c1cc(S(=O)(=O)Nc2ccccn2)ccc1Cl | 0.65% (inactive) |  |
| O=C(COC(=O)CSc1ccc([N+](=O)[O-])cc1)NCC1CCCO1 (configuration not stated) | 5.91% (inactive) |  |
| Cc1ccc(C)c2c1c1ccccc1n2C | 0.78% (inactive) |  |
| Cc1ccc2c(c1)c1ccc3c(c1n2C)C(=O)C=CC3=O | 47.6% (inactive) |  |
| Cc1cc(=O)n(C)c2ccccc12 | -7.77% (inactive) |  |
| COc1ccc2c(c1)c1ccc3c(c1n2C)C(=O)C=CC3=O | 5.87% (inactive) |  |
| CCC(C)NC(=O)CCSCCC(=O)NC(C)CC (configuration not stated) | -4.42% (inactive) |  |
| CCCC(C)C(=O)Nc1ccc(S(N)(=O)=O)cc1 (configuration not stated) | -3.64% (inactive) |  |
| CCOC(=O)C1CCCN(S(=O)(=O)NC[C@H]2O[C@@H](n3cnc4c(N)ncnc43)[C@H](O)[C@@H]2O)C1 (some centres not stated) | -8.6% (inactive) | -4.29% |
| Fc1cnc(N2CCc3ccccc32)nc1N1CCc2ccccc21 | -0.68% (inactive) |  |
| O=C(O)c1ccc2c(c1)C(=O)N(N1C(=O)c3ccccc3C1=O)C2=O | 5.13% (inactive) |  |
| Cc1cc(C(=O)O)ccc1-n1c(C)cc(C=C2C(=O)c3ccccc3C2=O)c1C | -19.9% (inactive) |  |
| Cc1ccc(C(=O)O)cc1-c1ccc(C=C2C(=O)c3ccccc3C2=O)o1 | -0.73% (inactive) |  |
| O=C1C(=Cc2ccco2)C(=O)c2ccccc21 | -4.01% (inactive) |  |
| O=C(O)c1ccc2c(c1)C(=O)N(Cc1ccco1)C2=O | 5.56% (inactive) |  |
| Cc1ccc(C=C2C(=O)c3ccccc3C2=O)o1 | 1.92% (inactive) |  |
| COc1cc(COC(=O)c2cnc(C)cn2)c(OC)cc1Br | 7.48% (inactive) |  |
| Cc1cc(Br)ccc1SCC(=O)OCC(=O)NCc1ccco1 | 13.5% (inactive) |  |

| Structure (SMILES) | inhibition | inhibition (measured here: pilot screen replicate inhibition) |
| --- | --- | --- |
| COC(=O)CCC(=O)COc1ccccc1C#N | -1.61% (inactive) |  |
| O=S(=O)(O)c1cc(O)c(N=Nc2ccc(O)cc2O)c2ccccc12 | 22.4% (inactive) |  |
| Oc1ccc(N=Nc2ccc(Br)cc2)c(O)c1 | 7.83% (inactive) |  |
| CCOC(=O)CSc1nc2c(sc(=S)n2-c2ccc(OCC)cc2)c(=O)[nH]1 | 0% (inactive) |  |
| CCOc1ccc(-n2c(=S)sc3c(=O)n(-c4ccccc4)c(SCC(=O)O)nc32)cc1 | -5.28% (inactive) |  |
| CC(C)N1C(=O)C(=O)N(CC(=O)N2c3ccccc3NC(=O)CC2C)C1=O (configuration not stated) | 4.36% (inactive) |  |
| COCC(C)NC(=O)c1cc(-c2ccccc2OC)on1 (configuration not stated) | -5.61% (inactive) |  |
| CCOC(=O)C1=CN2CCC[C@H]2CC1=O | -9.17% (inactive) |  |
| CCOC(=O)C1=CN2CCCC[C@@H]2CC1=O | -4.81% (inactive) |  |
| Cc1ccc(S(=O)(=O)NCCC(=O)N2CCC(Cc3ccccc3)CC2)cc1 | -2.89% (inactive) |  |
| CCN(CC(=O)Nc1ccccc1C(F)(F)F)C(=O)c1ccc2c(c1)NC(=O)C(C)S2 (configuration not stated) | -4.95% (inactive) |  |
| NC(=O)C1CCN(C(=O)c2ccc3c(=O)n(Cc4ccco4)c(SCc4ccc([N+](=O)[O-])cc4)nc3c2)CC1 | 12.3% (inactive) |  |
| CC1(NC(=O)N2CCOCC2)CCS(=O)(=O)C1 (configuration not stated) | 0% (inactive) |  |
| CC1(C)CC(=O)C(C(C2=C(O)CC(C)(C)CC2=O)c2ccc(Cl)c([N+](=O)[O-])c2)C(=O)C1 (configuration not stated) | -1.46% (inactive) |  |
| CC1(C)CC(=O)C(C(C2=C(O)CC(C)(C)CC2=O)c2ccc([N+](=O)[O-])cc2)C(=O)C1 (configuration not stated) | 1.82% (inactive) |  |
| COc1cc(C(=O)NCC(=O)N2CCN(S(=O)(=O)c3ccccc3C(F)(F)F)CC2)cc(OC)c1OC | -3.36% (inactive) |  |
| O=c1sc2ccccc2c(N2CCOCC2)c1[N+](=O)[O-] | -3.49% (inactive) |  |
| C=CSc1sc(Cl)c(N2CCOCC2)c1[N+](=O)[O-] | 0% (inactive) |  |
| CN1C(=O)/C(=C2\SC(=S)N(CCCCCC(=O)O)C2=O)c2ccccc21 | -1.55% (inactive) |  |
| CC1CN(C2=NC(=O)/C(=C3/C(=O)N(Cc4ccc(F)cc4)c4ccccc43)S2)CC(C)O1 (configuration not stated) | -3.91% (inactive) |  |
| O=C(O)CCN1C(=O)C(=C2CCCCCC2)SC1=S | 10.4% (inactive) |  |
| COCCN1C(=O)/C(=C2/C(=O)N(CC(=O)Nc3ccccc3Cl)c3ccccc32)SC1=S | 6.48% (inactive) |  |
| O=C(O)CCN1C(=O)/C(=C2\C(=O)N(Cc3ccccc3Cl)c3ccccc32)SC1=S | 22.2% (inactive) |  |

| Structure (SMILES) | inhibition | inhibition (measured here: pilot screen replicate inhibition) |
| --- | --- | --- |
| NN1C(=O)/C(=C2/Sc3ccccc3N2CCCS(=O)(=O)O)SC1=S | -12.9% (inactive) |  |
| CC(C)NC(=O)COC(=O)c1ccccc1Oc1ccccc1 | -2.2% (inactive) |  |
| CCOC(=O)C1=C(C)N=c2s/c(=C\c3ccc(OCC(=O)O)c(OC)c3)c(=O)n2C1c1ccc(OC)cc1 (configuration not stated) | -8.46% (inactive) |  |
| CCOC(=O)C1=C(C)N=c2s/c(=C3/C(=O)Nc4ccccc43)c(=O)n2C1c1ccc(C)cc1 (configuration not stated) | 22.8% (inactive) |  |
| O=C1CCC/C(=N\NC(=O)COc2ccc(Cl)cc2)C1 | 3.18% (inactive) |  |
| O=C(NN=C1CCCC1)c1ccc(Cl)cc1 | -2.6% (inactive) |  |
| O=C(CSc1nccc(=O)[nH]1)Nc1ccc(S(=O)(=O)N2CCOCC2)cc1 | 0% (inactive) |  |
| Cc1ccc(CNC(=O)CCn2ccc3cc(S(=O)(=O)N4CCCC4)ccc32)cc1 | -4.92% (inactive) |  |
| Cc1onc(-c2ccccc2)c1C(=O)OCC(=O)Nc1ccccc1 | 8.65% (inactive) |  |
| O=C1C=C(Nc2ccccc2)C(=O)c2ccccc21 | -2.9% (inactive) |  |
| O=C(Nc1ccccc1Cl)c1ccccc1 | 1.49% (inactive) |  |
| CC(=O)Nc1ccc(NC2=CC(=O)c3ccccc3C2=O)cc1 | -5.82% (inactive) |  |
| O=C(NC1=C(Nc2ccc(Cl)cc2)C(=O)c2ccccc2C1=O)c1ccccc1 | -1.83% (inactive) |  |
| O=C(Nc1cccc(Cl)c1)C1C2C=CC3(O2)C1C(=O)N(CCCN1CCCCC1)C3C(=O)NC1CCCCC1 (configuration not stated) | -16% (inactive) |  |
| Cc1ccc(OCCCc2c(C)n[nH]c2C)cc1 | -5.36% (inactive) |  |
| CCCC1CC(CSc2ncn[nH]2)OC1=O (configuration not stated) | -12.3% (inactive) |  |
| Cc1ccc(S(=O)(=O)N(CC(=O)N2CCOCC2)c2ccc(Br)cc2)cc1 | -8.01% (inactive) |  |
| Cc1ccc2ccc(S(=O)(=O)NCc3ccccn3)cc2c1 | -1.67% (inactive) |  |
| COc1cccc(CNC(=O)c2ccc(CS(=O)Cc3ccc(C)cc3)o2)c1 (configuration not stated) | -4.44% (inactive) |  |
| O=C(Nc1ccc(S(=O)(=O)NCc2ccco2)cc1)c1cccc(F)c1 | -4.85% (inactive) |  |
| COc1ccc(C2CC(c3ccccc3)=NN2c2ccc(N)cc2)cc1 (configuration not stated) | -12.8% (inactive) |  |
| COc1ccc(C2CC(c3ccccc3)=NN2c2ccc(C(N)=O)cc2)cc1 (configuration not stated) | -4.66% (inactive) |  |

— PubChem BioAssay AID588689 (Southern Research Specialized Biocontainment Screening …, 2011)
